Test [1] can be described thus: qHTS assay to identify small molecule antagonists of the constitutive androstane receptor (CAR) signaling pathway - cell viability counter screen (AID 1224837). Note: nearly all actives have a fitted effect of over 45% in size. Note: potency is the fitted concentration of half-maximal effect. The method in brief:
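HepG2-CYP2B6-hCAR cells, 2500/well, 4 hr pre-incubation; compound titration, 15 conc.; CITCO 50 nM final; 23 hr, 37 C/5% CO2; CellTiter-Fluor, fluorescence intensity.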

The target in test [2] is Nuclear receptor subfamily 1 group I member 3 (Homo sapiens) (UniProt Q14994). The test is described as follows: qHTS assay to identify small molecule antagonists of the constitutive androstane receptor (CAR) signaling pathway (AID 1224838).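 Note: HepG2 cells stably expressing hCAR with CYP2B6 luciferase reporter stimulated by CITCO; nearly all actives have a fitted effect of over 40% in size.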 Note: potency is the fitted concentration of half-maximal effect. In outline:
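HepG2-CYP2B6-hCAR cells; 4 h pre-incubation; cpd (15 conc) + CITCO 50 nM final; 24 h, 37 C/5% CO2; ONE-Glo, luminescence.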

For test [3] the target is unchanged. The test is described as follows: qHTS assay to identify small molecule agonists of the constitutive androstane receptor (CAR) signaling pathway (AID 1224839).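 For activation: HepG2 cells stably carrying human CAR and a CYP2B6 luciferase reporter.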 Note: nearly all actives have a fitted effect of over 15% in size. Note: potency is the fitted concentration of half-maximal effect. The method in brief: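 Cells were plated and incubated 4 hrs, then dosed with compounds at 15 concentrations. PK11195 was added to 0.75 uM final. After 24 hrs at 37 C, luciferase luminescence was measured.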

The nature of test [4]: qHTS assay to identify small molecule antagonists of the estrogen related receptor signaling pathway with the pleiotropic PPARgamma coactivator (PGC) from Tox21 10K library - cell viability counter screen (AID 1224840; active = well fitted cell-killing curve with a large enough effect in the repeat runs, not every such curve was filed as active; note: nearly all actives have a fitted effect of over 40% in size; note: potency is the fitted concentration of half-maximal effect). In outline:
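PGC/ERR cells, 2,000/well; 6 h pre-incubation 37 C/5% CO2; cpd in DMSO via pin tool; 17.5 h 37 C; CellTiter-Fluor, 30 min; fluorescence.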

Test [5] is described as follows: qHTS assay to identify small molecule antagonists of the estrogen related receptor signaling pathway with the pleiotropic PPARgamma coactivator (PGC) from Tox21 10K library (AID 1224841; call rule not given here; note: actives are mostly falling curves and most rising ones were filed inactive; nearly all actives have a fitted effect of over 50% in size; note: potency is the fitted concentration of half-maximal effect). In outline:
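PGC/ERR cell line, 2,000 cells/well; 6 h pre-incubation 37 C/5% CO2; compounds (DMSO) pinned in; 18 h, 37 C; One-Glo, 30 min RT; luminescence.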

Test [6] can be described thus: qHTS assay to identify small molecule agonists of the estrogen related receptor signaling pathway with the pleiotropic PPARgamma coactivator (PGC) from Tox21 10K library (AID 1224842). Note: nearly all actives have a fitted effect of over 15% in size. Note: potency is the fitted concentration of half-maximal effect. In outline: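 PGC/ERR reporter cells (NTP line) were seeded 2,000 per well, rested 6 h at 37 C/5% CO2, then pin-dosed with compounds in DMSO for 18 h at 37 C; luciferase read by One-Glo luminescence after 30 min at room temperature.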

Test [7] concerns the target Thyrotropin receptor (Homo sapiens) (UniProt P16473). The test is described as follows: qHTS assay to identify small molecule agonists of the thyroid stimulating hormone receptor (TSHR) signaling pathway (AID 1224843; calls by dose curve; note: nearly all actives have a fitted effect of over 45% in size; note: potency is the fitted concentration of half-maximal effect). In outline:
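Cell line HEK293 with TSHR; density 800/well. Exposure 30 min RT. Readout HTRF cAMP (cAMP-d2/anti-cAMP-cryptate), 1 h RT before reading.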

Test [8] in a line: qHTS assay to identify small molecule agonists of the hypoxia (HIF-1) signaling pathway - cell viability counter screen (AID 1224844; calls by dose curve; note: nearly all actives have a fitted effect of over 50% in size; note: potency is the fitted concentration of half-maximal effect). In outline:
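ME-180 HRE-bla cells, 2,000/well, 0.5% dialyzed FBS; 5 hr settle, 17 hr compound at 37C/5% CO2; CCF4-AM reporter read first, then CellTiter-Glo luminescence after 30 min RT.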

A short description of test [9]: qHTS assay to identify small molecule agonists of H2AX (AID 1224845; active = well fitted activation curve with a large enough effect in the signal ratio in the repeat runs, not every such curve was filed as active; the % refers to the signal ratio; note: potency is the fitted concentration of half-maximal effect). In outline:
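Wild-type CHO-K1 cells plated overnight, then exposed 3 hr at 37C to compounds at 15 concentrations (0.76% DMSO). Lysed, then HTRF anti-pH2AX(S139)-cryptate/anti-H2AX-d2 detection after 24 hr at room temperature; emissions 665 and 620 nm.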

The nature of test [10]: qHTS assay to identify small molecule agonists of the hypoxia (HIF-1) signaling pathway (AID 1224846; active = well fitted activation curve with a large enough effect in the signal ratio in the repeat runs, not every such curve was filed as active; the % refers to the signal ratio). The method in brief: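 Cell line: CellSensor HRE-bla ME-180; 2,000 cells/well; 0.5% dialyzed FBS; 5 h preincubation; DMSO compound pin transfer; 17 h, 37C, 5% CO2; CCF4-AM added; bla FRET signal scored for activation.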
The nature of test [11]: qHTS assay to identify small molecule agonists of H2AX - cell viability counter screen (AID 1224847; calls by dose curve; note: nearly all actives have a fitted effect of over 30% in size; note: potency is the fitted concentration of half-maximal effect). The method in brief: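 Cytotoxicity counter screen in wild-type CHO-K1 cells: a 3 hr compound treatment at 37C across 15 concentrations, followed by CellTiter-Glo luminescence to gauge viable cells.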
The nature of test [12]: qHTS assay to identify small molecule antagonists of the estrogen related receptor (ERR) signaling pathway from Tox21 library (AID 1224848). Note: nearly all actives have a fitted effect of over 50% in size. Note: potency is the fitted concentration of half-maximal effect. In outline: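 Screening used an ERR reporter line supplied by NTP, exposed for 18 h at 37 C to library compounds delivered in DMSO. Signal was luciferase luminescence developed with ONE-Glo at room temperature for 30 min.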
Test [13] is described as follows: qHTS assay to identify small molecule agonists of the estrogen related receptor (ERR) signaling pathway from Tox21 library (AID 1224849; calls by dose curve; note: nearly all actives have a fitted effect of over 15% in size). Conditions: ERR reporter cell line, ONE-Glo luciferase, 18 h; at 92.4 µM (top of the series) unless noted. In outline: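 ERR cells, 6 h pre-incubation 37 C/5% CO2; cpd in DMSO pinned; 18 h 37 C; ONE-Glo added, 30 min RT; luminescence read. Agonist mode, qHTS.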

Test [14] in a line: qHTS RealTime-Glo MT Cell Viability Assay in HepG2 cells - 24 hour (AID 1224867). Note: nearly all actives have a fitted effect of over 50% in size. Note: potency is the fitted concentration of half-maximal effect. The method in brief: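 Real-time, nonlytic viability: 600 HepG2 cells/well mixed with NanoLuc enzyme plus prosubstrate; 5 h settle, compound (DMSO) added by pintool; luminescence monitored over 40 h at 37 C.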
A short description of test [15]: qHTS RealTime-Glo MT Cell Viability Assay in HEK293 cells - 32 hour (AID 1224868). Note: nearly all actives have a fitted effect of over 50% in size. Note: potency is the fitted concentration of half-maximal effect. In outline: (§1)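 Cells + reagent dispensed (600 cells/well, HEK293) → 5 h at 37 C/5% CO2 → 23 nL compound in DMSO pinned → 40 h at 37 C → luminescence read at 0, 8, 16, 24, 32, 40 h.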
Test [16] in a line: A CellTox Green Cytotoxicity Assay to monitor cytotoxicity in HEK293 cells - 0 hour (AID 1224869). Note: nearly all actives have a fitted effect of over 50% in size. In outline: (§2)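 Nonlytic real-time cytotoxicity: HEK293 + CellTox Green reagent plated, 5 h preincubation, pintool compound addition (23 nL in DMSO), 37 C for 40 h, fluorescence measured at successive time points.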
Test [17] can be described thus: qHTS RealTime-Glo MT Cell Viability Assay in HepG2 cells - 40 hour (AID 1224870). Note: nearly all actives have a fitted effect of over 50% in size. Note: potency is the fitted concentration of half-maximal effect. In outline: (§3)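 HepG2 cells mixed with RealTime-Glo MT reagents (NanoLuc plus cell-permeant prosubstrate) were seeded at 600 cells/well, incubated 5 h at 37 C/5% CO2, then pinned with compounds in DMSO; nonlytic luminescence tracked viability during 40 h treatment.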
Test [18] can be described thus: A CellTox Green Cytotoxicity Assay to monitor cytotoxicity in HEK293 cells - 40 hour (AID 1224871). Note: nearly all actives have a fitted effect of over 45% in size. Note: potency is the fitted concentration of half-maximal effect. In outline:
as §2

Test [19] in a line: qHTS RealTime-Glo MT Cell Viability Assay in HEK293 cells - 16 hour (AID 1224872). Note: nearly all actives have a fitted effect of over 50% in size. Note: potency is the fitted concentration of half-maximal effect. In outline:
as §1

Test [20] is described as follows: qHTS RealTime-Glo MT Cell Viability Assay in HepG2 cells - 8 hour (AID 1224873). Note: nearly all actives have a fitted effect of over 55% in size. Note: potency is the fitted concentration of half-maximal effect. In outline: as §3

Values without a mark were called inactive. Records with an inconclusive call do not appear. Active and inactive are the calls of the source. Unless noted, calls come from the whole dose curve; as a rule, active = well fitted curve in the direction sought with a large enough effect in the repeat runs; inconclusive = weak or mixed curves; inactive = no such curve, though single readings can be large; an effect the other way counts as inactive or inconclusive.
% is set by controls: 0 for no effect and ±100 for the full control effect.

Chain of Nuclear receptor subfamily 1 group I member 3 (Homo sapiens) (Q14994 whole entry, looked up): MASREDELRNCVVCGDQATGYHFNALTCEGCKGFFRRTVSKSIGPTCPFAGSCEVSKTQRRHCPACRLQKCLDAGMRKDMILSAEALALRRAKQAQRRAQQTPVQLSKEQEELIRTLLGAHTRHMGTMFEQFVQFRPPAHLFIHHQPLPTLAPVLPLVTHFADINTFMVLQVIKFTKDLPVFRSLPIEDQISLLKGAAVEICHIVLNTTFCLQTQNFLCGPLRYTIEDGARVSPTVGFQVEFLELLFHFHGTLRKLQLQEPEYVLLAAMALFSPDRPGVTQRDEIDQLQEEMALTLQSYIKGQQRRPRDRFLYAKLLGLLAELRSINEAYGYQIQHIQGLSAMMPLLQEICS
Chain of Thyrotropin receptor (Homo sapiens) (P16473 whole entry, looked up): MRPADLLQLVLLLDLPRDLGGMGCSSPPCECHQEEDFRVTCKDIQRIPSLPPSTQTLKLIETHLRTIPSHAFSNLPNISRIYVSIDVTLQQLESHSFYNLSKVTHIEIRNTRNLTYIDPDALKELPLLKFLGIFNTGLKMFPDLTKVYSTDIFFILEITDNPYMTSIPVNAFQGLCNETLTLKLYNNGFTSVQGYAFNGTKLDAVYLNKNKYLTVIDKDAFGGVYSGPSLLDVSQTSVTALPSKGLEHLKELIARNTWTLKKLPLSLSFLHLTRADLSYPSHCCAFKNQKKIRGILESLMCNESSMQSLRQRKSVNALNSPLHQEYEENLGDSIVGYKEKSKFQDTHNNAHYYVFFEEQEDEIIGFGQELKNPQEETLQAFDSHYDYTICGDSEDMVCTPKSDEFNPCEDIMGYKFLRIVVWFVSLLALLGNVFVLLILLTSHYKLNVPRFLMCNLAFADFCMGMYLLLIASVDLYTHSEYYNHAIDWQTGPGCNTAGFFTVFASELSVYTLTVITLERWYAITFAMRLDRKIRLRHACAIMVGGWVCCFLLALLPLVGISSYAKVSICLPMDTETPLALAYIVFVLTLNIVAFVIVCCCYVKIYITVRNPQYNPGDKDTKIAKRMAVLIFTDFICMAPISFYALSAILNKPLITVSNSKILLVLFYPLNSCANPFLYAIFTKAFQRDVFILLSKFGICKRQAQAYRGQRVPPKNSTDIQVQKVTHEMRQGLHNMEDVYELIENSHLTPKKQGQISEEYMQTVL

Regarding `CCCCCCCCSCc1cc(C)c(O)c(CSCCCCCCCC)c1`, the Potency entry in test [1], in test [2], in [3], in test [4], in [5] and in [6] was “inactive” throughout. For the same molecule, the Potency result in test [7], in test [8], in test [9], in [10], in [11] and in test [12] was “inactive” throughout. For the same molecule, the Potency result in test [14], in [15], in [16] and in test [17] was “inactive” each time. Moreover, the activity change, positive = activation in test [13] was 3.09%.
For the molecule `Nc1ccc(Oc2cccc(Oc3ccc(N)cc3)c2)cc1`, the Potency entry in [1], in test [3], in [4], in test [6], in test [7] and in [8] was “inactive” in each case. The Potency result in test [10], in test [14], in test [16], in test [17], in [18] and in [19] was “inactive” each time. The Potency in [2] was 1.37 µM (active); in test [5], 8.63 µM (active); in test [9], 113 µM (active); in test [12] it was 4.33 µM (active). In addition, the activity change, positive = activation in test [13] is -57.1%.
For `CN1CC[C@H](c2c(O)cc(O)c3c(=O)cc(-c4ccccc4Cl)oc23)[C@H](O)C1`, the Potency in [1] is 0.0944 µM (active); in test [2] it was 0.596 µM (active); in [6], 0.531 µM (active); in [15], 0.19 µM (active). The Potency entry in [3], in test [4], in test [5], in [8], in [9] and in test [12] was “inactive” throughout. The Potency result in test [14], in test [16], in test [17] and in test [20] was “inactive” in each case. Also, in [13], the activity change, positive = activation was 28.6% [at 42.5 µM].
For `O=C1c2ccccc2C(=O)c2c(Cl)cccc21`, the Potency result in [1], in test [2], in [4], in test [5], in [7] and in test [10] was “inactive” each time. For the same molecule, the Potency entry in [12], in [14], in test [16], in test [17] and in [18] was “inactive” throughout. Also, the Potency in [3] was 28.9 µM (active). Moreover, the activity change, positive = activation in test [13] was 1.21% [at 42.5 µM].
Turning to `C=C1C(CCl)(CCl)C2(Cl)C(Cl)C(Cl)C1(Cl)C2(Cl)Cl` (stereo not drawn), the Potency result in test [1], in test [2], in test [6], in test [16] and in test [17] was “inactive” throughout. The Potency in [3] is 8.53 µM (active); in [4], 53.8 µM (active); in test [5], 60.4 µM (active); in test [7], 17 µM (active); in test [8], 24.3 µM (active); in test [9], 99.6 µM (active). In addition, the Potency in [11] is 99.6 µM (active); in test [12], 60.4 µM (active); in test [18], 48.4 µM (active); in test [19] it was 48.4 µM (active). The activity change, positive = activation in [13] is -73.9%.
With `CN1CCN(c2ccccc2/C=C2\SCCN(c3ccc(Cl)c(Cl)c3)C2=O)CC1`, the Potency in [1] is 24.3 µM (active); in [4], 48.6 µM (active); in [8], 49 µM (active); in [11], 50.5 µM (active); in test [12], 24.3 µM (active); in [14], 38.9 µM (active). Also, the Potency in test [15] is 12.3 µM (active); in test [17] it was 21.9 µM (active); in test [19] it was 12.3 µM (active); in test [20], 49 µM (active). Also, the Potency result in test [2], in test [3], in test [6] and in [16] was “inactive” each time. Besides, the activity change, positive = activation in test [13] is -79.7%.
